Source: publication PMC4336329 (PLoS ONE, 2015)
Screen size: about 310,000 compounds; about 14,000 (4.5%) showed an effect of 50% or more. Effects have a minus sign here. For the sample, strong results were picked, then their nearest neighbours and some compounds at random.

Biological target: human ether-à-go-go-related gene (hERG) potassium channel (human, UniProt Q12809)
Assay: primary screen, population patch clamp on CHO cells stably expressing hERG; higher = less effect of the substance
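Also: peak tail current of the secondary pulse compared with the same well before compound.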

human ether-à-go-go-related gene (hERG) potassium channel, sequence (Q12809 whole entry, looked up): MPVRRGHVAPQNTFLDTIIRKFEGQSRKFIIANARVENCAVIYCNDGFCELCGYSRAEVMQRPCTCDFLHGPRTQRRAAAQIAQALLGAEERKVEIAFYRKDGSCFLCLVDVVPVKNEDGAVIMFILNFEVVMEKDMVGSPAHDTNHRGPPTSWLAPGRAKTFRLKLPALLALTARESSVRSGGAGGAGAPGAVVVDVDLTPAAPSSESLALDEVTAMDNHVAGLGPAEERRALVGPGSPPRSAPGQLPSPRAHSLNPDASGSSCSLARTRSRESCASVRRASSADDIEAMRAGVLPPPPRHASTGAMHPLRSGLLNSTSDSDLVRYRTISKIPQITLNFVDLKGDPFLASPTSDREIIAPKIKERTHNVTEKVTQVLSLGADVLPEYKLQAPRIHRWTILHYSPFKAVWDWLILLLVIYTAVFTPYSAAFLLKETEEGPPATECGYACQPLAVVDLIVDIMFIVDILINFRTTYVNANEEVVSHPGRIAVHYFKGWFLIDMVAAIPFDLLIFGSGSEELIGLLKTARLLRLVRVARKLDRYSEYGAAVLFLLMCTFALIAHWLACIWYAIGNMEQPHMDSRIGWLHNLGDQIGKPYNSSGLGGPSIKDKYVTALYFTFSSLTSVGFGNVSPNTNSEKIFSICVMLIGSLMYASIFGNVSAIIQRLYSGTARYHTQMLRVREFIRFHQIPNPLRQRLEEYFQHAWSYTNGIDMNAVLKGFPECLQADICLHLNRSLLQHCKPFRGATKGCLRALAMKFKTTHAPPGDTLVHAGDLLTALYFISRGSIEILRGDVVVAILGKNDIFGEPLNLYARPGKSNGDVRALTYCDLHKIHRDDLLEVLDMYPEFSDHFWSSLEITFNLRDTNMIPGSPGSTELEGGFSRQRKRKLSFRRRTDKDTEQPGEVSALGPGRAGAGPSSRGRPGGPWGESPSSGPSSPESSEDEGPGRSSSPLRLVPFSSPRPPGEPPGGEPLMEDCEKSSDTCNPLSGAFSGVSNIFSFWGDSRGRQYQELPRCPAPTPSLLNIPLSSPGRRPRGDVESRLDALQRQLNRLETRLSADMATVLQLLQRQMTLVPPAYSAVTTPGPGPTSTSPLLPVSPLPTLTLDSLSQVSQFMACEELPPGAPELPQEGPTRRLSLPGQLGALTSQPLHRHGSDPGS

Row | SMILES | hERG current change (%, negative = inhibition) at 10uM [%]
1 | COc1ccc(NC(=O)c2oc3ccccc3c2NC(=O)C2CCCO2)cc1OC (centres unmarked) | -17.8
2 | Cc1ccc(C(=O)NC2CCN(CCCC(=O)c3ccc(F)cc3)CC2)cc1 | -74
3 | CN(C)c1nnnn1-c1ccc(OC(F)(F)F)cc1 | -9.73
4 | COc1ccc2cc([C@@H](C)C(=O)[O-])ccc2c1.[Na+] | -2.41
5 | COc1ccc(C)cc1S(=O)(=O)NCCN1CCOCC1 | 17.5
6 | C=CCOc1ccccc1CNCCNC(=O)c1nonc1N.Cl | -22.8
7 | O=C(CSc1ccc([N+](=O)[O-])cn1)Nc1ccccc1N1CCOCC1 | -19.2
8 | Cn1c(SCC(=O)c2cc(Cl)c(Cl)s2)nnc1-c1ccco1 | -60.5
9 | CC(C)(C)CN1CCC(n2nccc2NC(=O)c2ccccc2Cl)CC1 | -20.3
10 | N=c1c2c(ncn1Cc1ccco1)Oc1ccc3ccccc3c1C2c1ccccc1 (centres unmarked) | -6.08
11 | O=C(O)CCCN1C(=O)/C(=C\C(Cl)=C\c2ccccc2)SC1=S | 13.6
12 | CC(NC(=O)c1cc(S(=O)(=O)N2CCOCC2)ccc1F)c1ccc(-n2ccnc2)cc1 (centres unmarked) | -72.2
13 | COc1ccc(-n2ccnc2CN2CCN(C3CCCC3)C(CCO)C2)cc1 (centres unmarked) | -29.1
14 | CNCC(O)C(O)C(O)C(O)CO (centres unmarked) | -0.427
15 | O=C(C[n+]1cc(-c2ccccc2)n2c1CCC2)OCc1ccccc1.[Br-] | -15.2
16 | Cc1nn(Cc2ccccc2)c(C)c1C(=O)OCC(=O)c1cc(C)n(CC(F)(F)F)c1C | -2.57
17 | Cc1cc2c(C)nc(N/N=C/c3ccc([N+](=O)[O-])cc3)nc2o1 | -16.2
18 | CC(C)(C)C(=O)Nc1cc2c3c(c1)CC(=O)N3CCC2 | 18.3
19 | Clc1c(CSc2nc3ccccc3o2)nc2ccccn12 | -20.4
20 | COc1cc(OC)c(C2=NOC(C(=O)N3CCN(C(=O)c4ccco4)CC3)C2)cc1Cl (centres unmarked) | -35.3
21 | O=C1OCCC1Sc1nc2ccccc2c(=O)n1-c1ccc(F)cc1 (centres unmarked) | 8.7
22 | COc1ccc(C2C(C(=O)N3CCN(c4ccccn4)CC3)CCC(=O)N2c2ccc(OC)cc2)cc1 (centres unmarked) | -47.3
23 | COCCN1CCN(C(=O)c2cc(COc3cc(C)ccc3C)on2)CC1 | 1.06

Row | SMILES | hERG current change (%, negative = inhibition) at 10uM [%]
24 | CC(C)CN1C=C2C(=O)C(C)(OC(=O)C3CCCC3)C(=O)C=C2C=C1c1ccsc1 (centres unmarked) | -0.438
25 | Cc1ccc(OCCC(=O)O)cc1 | 13.4
26 | O=C(NCC1CCCO1)c1cc(S(=O)(=O)N2CCOCC2)ccc1Cl (centres unmarked) | 16.5
27 | O=c1c2ccccc2[nH]c(=S)n1CCCN1CCN(C2CCCCC2)CC1 | -53.9
28 | COc1ccc(-c2cn(-c3ccc(SC(F)F)cc3)c3[n+]2CCC3)cc1OC.[Br-] | -62.4
29 | Cc1ccc(S(=O)(=O)N2CCC(C(=O)N3CCC[C@H]3C(=O)NCC(C)C)CC2)cc1 | 13.8
30 | CCN1CCN(CCCNC(=O)c2cc3c(=O)oc4ccc(C)cc4c3s2)CC1 | -19.1
31 | CCN(CC)C(=O)OCc1c(-c2ccccc2)ncc2ccccc12 | -25.5
32 | Cc1cc(NC(=O)CCC(=O)N(CC(=O)NC2CCCC2)c2ccc(Cl)cc2)no1 | -16.7
33 | CN(C)CCCN(C(=O)c1nc2ccccc2s1)c1nc2ccc(F)cc2s1.Cl | 4.17
34 | O=C(Nc1nnc(-c2cccs2)o1)c1cccc(F)c1 | 11.8
35 | CCOC(=O)c1c2c3c(cccc3n(C)c1=O)C(=O)c1ccccc1-2 | -71.8
36 | CN(C)CCCO/N=C(\c1ccccc1)c1ccncc1.O=C([O-])C(=O)[O-] | 5.25
37 | COc1ccc(C2c3ccc(O)cc3Oc3ncn(Cc4ccco4)c(=N)c32)cc1 (centres unmarked) | -71.9
38 | c1csc(-c2nnc(NC3CCCCC3)c3ccccc23)c1 | -75.4
39 | CCOC(=O)N1CCN(CCC(=O)Nc2ccc(OC)cc2)CC1 | -1.76
40 | Cc1ccc(S(=O)(=O)N2CCC(Oc3ccc(-n4cnnn4)cc3)CC2)cc1 | 0.934
41 | Cc1nc2cc(C(F)(F)F)ccc2n1C1CCN(Cc2nnnn2Cc2cccs2)CC1 | -36.6
42 | Cc1cc(C(=O)CN2CCC(C)CC2)c(C)n1-c1ccccc1F | -5.74
43 | CCn1ccnc1CN1CCc2c([nH]c3ccccc23)C1CC(C)C (centres unmarked) | -67.9
44 | COc1ccc(/C=C/C(=O)NC(=S)NNC(=O)Cc2cccs2)cc1OC | 17.9
45 | CSC1=NC2(CC(c3ccccc3)Oc3cc(O)ccc32)CC(C)(C)N1 (centres unmarked) | -76.1
46 | COc1cccc(NC(=O)C23CCC(C)(C(=O)O2)C3(C)C)c1 (centres unmarked) | -5.46

Row | SMILES | hERG current change (%, negative = inhibition) at 10uM [%]
47 | CCOC(=O)C1=NNC2C(=O)N(CC)C(=O)C12 (centres unmarked) | 9.23
48 | COc1ccc(Cl)cc1NC(=O)CN1CCC(n2nnc3cc(C)ccc32)CC1 | -24.2
49 | COc1cc(NC(=O)C(=O)Nc2ccc3nc4n(c(=O)c3c2)CCCCC4)cc(OC)c1OC | -1.55
50 | CCc1cc(=O)[nH]c(SCC(=O)Nc2cc(C)on2)n1 | -4.55
51 | NC(=O)N/N=C/c1cn(-c2ccccc2)nc1-c1ccccc1 | -6.63
52 | COc1ccc(S(=O)(=O)NCC2CCCO2)cc1NC(=O)c1ccc(Cl)cc1 (centres unmarked) | -54
53 | COc1ccc(NC(=S)NCCC(c2ccccc2)c2ccccc2)c(OC)c1 | 2.53
54 | CCCOc1ccc(N2C(=O)CC(NCCNc3ccc([N+](=O)[O-])cn3)C2=O)cc1 (centres unmarked) | -72.5
55 | CSc1ccc(/C=C/C(=O)c2ccc(NC(C)=O)cc2)cc1 | 12.6
56 | CN(C(=O)c1ccnn1C)C1CCCN(Cc2ccccc2F)C1 (centres unmarked) | 15.2
57 | CC(C)OCCCNC(=O)c1ccc2c(=O)n(Cc3ccc4c(c3)OCO4)c(=S)[nH]c2c1 | 21.3
58 | Cc1ccccc1NC(=O)c1ccc([N+](=O)[O-])o1 | 11.5
59 | CC(CCN1CCN(c2ccc(F)cc2)CC1)c1ccccc1 (centres unmarked) | -64.3
60 | CCCCn1c(NC(=O)C2CCCCC2)nc2ccccc21 | 4.63
61 | Cc1ccc(C)c(NC(=S)N2CCC(NC(=O)c3cccc(F)c3)CC2)c1 | 1.08
62 | CC(C)(C)c1cc[n+](C2=C([O-])c3ccccc3C(=O)/C2=N\S(=O)(=O)c2cccs2)cc1 | -44
63 | O=C(OCn1ncc(Br)c(Br)c1=O)c1ccc(F)cc1 | -51.4
64 | O=C(COc1ccc2ccc(=O)oc2c1)N1CCN(C(=O)C2COc3ccccc3O2)CC1 (centres unmarked) | -46.2
65 | CCCn1c2ccccc2c2cnn(CC(=O)NC3CCCCC3C)c(=O)c21 (centres unmarked) | 11.7
66 | Cc1cc(=O)n2c3ccccc3n(CC(O)CN3CCOCC3)c2c1C#N (centres unmarked) | 17.9
67 | Cc1ccc(S(=O)(=O)Nn2c(C)ccc2C)cc1 | 15.3
68 | Cc1cc(Nc2nn(C)c(N)c2C#N)ccc1F | -14.8
69 | O=C(O)C1CC(=O)N(CCc2ccccc2)C1 (centres unmarked) | 6.79

Row | SMILES | hERG current change (%, negative = inhibition) at 10uM [%]
70 | CCCN1C(=O)/C(=c2\s/c(=C3\C=Cc4ccccc4N3CC)c(=O)n2-c2ccccc2)SC1=S | 8.95
71 | CC1(OC(=O)CCc2ccccc2)C(=O)C=C2C=C(c3ccc(C#N)cc3)N(CCc3ccccn3)C=C2C1=O (centres unmarked) | -51.8
72 | CCOC(=O)c1cnc2c(C(=O)OC)cccc2c1NCCN1CCOCC1 | -70
73 | CCCSCCCNC(=O)Cn1cc2c(n1)CCC(C)C2 (centres unmarked) | -12.8
74 | Cc1n(C)c2cc(Cl)ccc2[n+]1Cc1ccccc1.[I-] | -3.49
75 | CCc1nnc(NC(=O)CSc2nnc(-c3cccnc3)n2C)s1 | 13.6
76 | COc1ccc(C(=O)NCc2ccc(N3CCN(C)CC3)cc2)cc1 | 5.1
77 | Cc1cccc(-n2nnnc2SCC(=O)Nc2ccc(N3CCN(C)CC3)cc2)c1 | -55
78 | COc1cccc(/C=N/NC(=O)CC(=O)NCCc2ccccc2)c1OC | 6.02
79 | CC(C(=O)N1CCOCC1)N1C(=O)c2cccc3cccc(c23)C1=O (centres unmarked) | 16.6
80 | CCn1c(SCC(=O)NCCc2ccccc2)nc2c(c1=O)SC(C)C2 (centres unmarked) | 5.03
81 | CC(=O)OCc1cc(-c2nc3ccccc3[nH]c2=O)nn1-c1ccc(Cl)cc1 | 18
82 | O=C(CN1CCN(c2ccc(Cl)cc2)CC1)NCc1ccccc1 | -51.3
83 | O=C(NCc1ccccc1)Nc1cccn(Cc2ccccc2)c1=O | 10.4
84 | COc1ccc(S(=O)(=O)NCc2cccnc2)cc1NC(=O)c1ccccc1 | -3.99
85 | Cc1oc(-c2ccc(-c3ccccc3)cc2)nc1CN(C)C1CCOC1 (centres unmarked) | -55.8
86 | CCN(CC(=O)NCc1cccs1)C(=O)CCC(=O)c1ccc(C)cc1 | -46.9
87 | COc1ccnc(CN(C)C(=O)C2CCC(=O)N(CCN(C)C)C2)c1 (centres unmarked) | 17.5
88 | Cc1cnc(CN2CCc3c([nH]c4ccccc34)C2CC(C)C)[nH]1 (centres unmarked) | -45.1
89 | CN(C)c1ccc(/C=C(\NC(=O)c2ccccc2)C(=O)NCCCn2ccnc2)cc1 | -9.78
